Laboratory results from PubChem BioAssay (NCI).
Values joined by “and” are separate entries in the source; they are usually repeats but may differ in a detail not shown here. Equal values may be shown once. Compounds without any hit were thinned out: in the full panel of roughly 83,000, 20% have a hit.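 Values shown are percent growth following 48 h exposure of cells in 96-well plates to a single concentration of compound; below 10 was considered active.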 Active and inactive are the calls of the source.

These compounds were tested on OVCAR-3 ovarian (assay: NCI-60 one-dose screen, 48 h (100 = growth as untreated, 0 = no growth, -100 = all killed)). Conditions: 10 µM.
Description: Growth inhibition of the OVCAR-3 human tumor cell line is measured as a screen for anti-cancer activity. Cells are grown in 96 well plates and exposed to the test compound for 48 hours. Compounds are tested at a single concentration, which is 10^-5 M for most compounds. The reported endpoint is percent growth (GI% or GIPRCNT), where numbers from 0 - 100% represent growth inhibition, and numbers from -100% - 0 represent cell death. For example, a value of 40 represents 60% growth inhibition. A value of 0 means no net growth occurred over the course of the experiment. A value of -40 indicates 40% of cells at the beginning of the experiment died by the end of the experiment. A value of -100 means all cells are dead at the end of the experiment.
NCI-60 Human Tumor Cell Lines Screen was performed using the standard one-dose NCI protocol, which is described in more detail at https://dtp.cancer.gov/discovery_development/nci-60/default.htm.
Compounds with GIPRCNT values below 10 were considered active. Activity score was based on GIPRCNT using the following formula: […]
Score is 0 for GIPRCNT values of 100 or above, 50 for GIPRCNT values of 0, and 100 for GIPRCNT values of -100.

With `Oc1ccccc1-c1ccccc1` as the compound, how does the growth read?
The growth was 103% (inactive) and 116% (inactive).

How did the growth turn out when `Cc1cc(C(C)(C)c2ccc(O)c(C)c2)ccc1O` was run?
The growth was 85.9% (inactive).

`COc1cc2c(c(OC)c1OC)-c1ccc(O)c(=O)cc1[C@@H](NC(C)=O)CC2` was tested. Which growth did it give?
The growth was 3.49% (active).

How did the growth turn out when `NC(Cc1ccccc1)c1ccccc1` (stereo not given) was run?
Its growth is 112% (inactive) and 118% (inactive).

With `O=S(=O)(F)c1ccc(Cl)cc1` as the compound, how does the growth read?
The growth was 108% (inactive).

For `CCOP(=O)(OCC)C(O)c1ccccc1Cl` (stereo not given), which growth is on record?
Its growth is 99.5% (inactive).

How did the growth turn out when `COc1cc([N+](=O)[O-])c2ncccc2c1[N+](=O)[O-]` was run?
Its growth is 58.1% (inactive).

For `NC(=O)c1cc([N+](=O)[O-])c(Cl)c([N+](=O)[O-])c1`, which growth is on record?
The growth was -41.1% (active).

`CC/C(=C/c1ccc(OC)cc1)[N+](=O)[O-]` was tested. Which growth did it give?
Its growth is -54.6% (active).

Which growth does the source give for `CC(C)(C)OOC(=O)/C=C\C(=O)OOC(C)(C)C` here?
Its growth is 113% (inactive).

How did the growth turn out when `Cc1cc([N+](=O)[O-])c2ccccc2[n+]1[O-]` was run?
The growth was -32.2% (active) and -41% (active).

Which growth does the source give for `COc1ccc(/C=C\[N+](=O)[O-])cc1OC` here?
Its growth is 55.6% (inactive) and 37% (inactive).

With `N#CCc1ccccc1` as the compound, how does the growth read?
Its growth is 111% (inactive).

`O=C(CBr)Nc1ccccc1` was tested. Which growth did it give?
Its growth is 98.3% (inactive).

Which growth does the source give for `C=NCC#N` here?
Its growth is 105% (inactive) and 119% (inactive).

For `COc1cc(/C=C\[N+](=O)[O-])ccc1O`, which growth is on record?
Its growth is 62.4% (inactive) and 71.5% (inactive).

For `O=[N+]([O-])c1ccc(N(CCO)CCO)c2c1no[n+]2[O-]`, which growth is on record?
The growth was -65.9% (active).

With `COS(=O)(=O)c1ccccc1` as the compound, how does the growth read?
The growth was 110% (inactive).

How did the growth turn out when `O=C1C=Cc2ccccc2C1=O` was run?
Its growth is 96.9% (inactive).

`C[CH2][Hg][S]c1ccccc1C(=O)O` was tested. Which growth did it give?
Its growth is -100% (active).

For `[Cl][Sn]([c]1ccccc1)([c]1ccccc1)[c]1ccccc1`, which growth is on record?
Its growth is -94.2% (active).

`C/C(=C\c1ccc(Cl)c(Cl)c1)[N+](=O)[O-]` was tested. Which growth did it give?
The growth was -97.7% (active) and 107% (inactive).

With `CS(=N)(=O)CCC(N)C(=O)O` (stereo not given) as the compound, how does the growth read?
Its growth is 115% (inactive).

For `COc1cc(/C=C/[N+](=O)[O-])cc(Br)c1OC`, which growth is on record?
The growth was 69.9% (inactive).

Which growth does the source give for `O=C1CCC(=O)N1SC(Cl)(Cl)Cl` here?
Its growth is 122% (inactive).

Which growth does the source give for `CC(=O)Nc1c2sscc-2n(C)c1=O` here?
The growth was -100% (active).

Which growth does the source give for `O=c1[nH]c2ccccc2n1C1CCN(CCCC(c2ccc(F)cc2)c2ccc(F)cc2)CC1` here?
Its growth is -74.2% (active) and 39.5% (inactive).

With `COC12c3c(C)cc(O)c4c(=O)occ(c34)C(=O)C1C13COC(=O)c4c(O)cc(C)c(c41)C(=O)C2C3OC(C)=O` (stereo not given) as the compound, how does the growth read?
The growth was 105% (inactive).

For `COc1cc([C@@H]2c3cc4c(c(O)c3C[C@H]3COC(=O)[C@@H]32)OCO4)cc(OC)c1OC`, which growth is on record?
Its growth is -48.9% (active).

Which growth does the source give for `C[C@]12CC[C@H]3[C@@H](CCC4=CC(=O)CC[C@@H]43)[C@@H]1CC[C@@H]2OC(=O)N(CCCl)N=O` here?
The growth was 89.9% (inactive).

Which growth does the source give for `CCCCCCCC[N+]12CN3CN(CN(C3)C1)C2` here?
Its growth is 97.9% (inactive).

`O=[P+](O)c1ccccc1` was tested. Which growth did it give?
Its growth is 109% (inactive).

How did the growth turn out when `CCOP(=O)(OCC)/C(C#N)=C/c1ccc(Br)cc1` was run?
The growth was 112% (inactive).

How did the growth turn out when `COc1ccc2c(ccc3oc([N+](=O)[O-])cc32)c1` was run?
The growth was -13.9% (active).

`CN(C)CC1(N)C(=O)NC(=O)NC1=O` was tested. Which growth did it give?
Its growth is 113% (inactive).

How did the growth turn out when `O=C(CCl)Nc1ccc(Cl)cc1` was run?
The growth was 0.0428% (active).

Which growth does the source give for `COc1ccc(/C=C(\C)[N+](=O)[O-])cc1OC` here?
The growth was -76.3% (active).

Which growth does the source give for `COc1cc(/C=C(/C)[N+](=O)[O-])ccc1O` here?
The growth was -76.2% (active) and -89.3% (active).

For `C/C1=C\[C@H](C)C[C@H](C)OC(=O)C[C@H](c2ccc(O)cc2)NC(=O)[C@@H](Cc2c(Br)[nH]c3ccccc23)N(C)C(=O)[C@H](C)NC(=O)[C@@H](C)C1`, which growth is on record?
Its growth is -44.9% (active).

With `CC(C)C1(NC(=O)C2CC3c4cccc5[nH]cc(c45)CC3N(C)C2)OC2(O)C3CCCN3C(=O)C(Cc3ccccc3)N2C1=O` (stereo not given) as the compound, how does the growth read?
Its growth is 116% (inactive).
